# GRK2 inh: human GRK2 inhibition via aptamer displacement; inhibition of aptamer binding, % at 10 µM; P25098; bead flow cytometry, FAM-aptamer displacement from GRK2; actives 0.59% (n = 330,000);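 active = inhibition of aptamer binding above 40%, roughly 3 SD of noise, on plates passing a quality check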;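 also: median bead fluorescence of bound FAM aptamer so fluorescent compounds give negative values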
# TLR9-MyD88 inh: inhibitors of human TLR9-MyD88 binding | Q9NR96+Q99836 | CHO BLA complementation TLR9-MyD88, CCF4 FRET ratio | inhibition, % at 4.98 µM | actives 0.21% (n = 340,000) | AID 504734;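 active = inhibition above the mean over all tested compounds plus 3 SD, cut at about 21% in these data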;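 also: 0% = DMSO only wells and 100% = clavulanate BLA inhibitor control wells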
# ANO1 block: mouse TMEM16A channel inhibition, primary screen; actives 1.2% (n = 310,000); HEK293 TMEM16A/YFP iodide influx fluorescence, ionomycin; AID 588511; Q8BHY3; normalized B-score (activity score, 25-100; higher = stronger inhibition) at 10 µM;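 active = ratio plate-corrected score three or more library SD toward inhibition, starting fluorescence score within five deviations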;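 also: score derived from kinetic fluorescence span divided by baseline fluorescence per well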
# Target sequence (Q8BHY3 whole entry, looked up): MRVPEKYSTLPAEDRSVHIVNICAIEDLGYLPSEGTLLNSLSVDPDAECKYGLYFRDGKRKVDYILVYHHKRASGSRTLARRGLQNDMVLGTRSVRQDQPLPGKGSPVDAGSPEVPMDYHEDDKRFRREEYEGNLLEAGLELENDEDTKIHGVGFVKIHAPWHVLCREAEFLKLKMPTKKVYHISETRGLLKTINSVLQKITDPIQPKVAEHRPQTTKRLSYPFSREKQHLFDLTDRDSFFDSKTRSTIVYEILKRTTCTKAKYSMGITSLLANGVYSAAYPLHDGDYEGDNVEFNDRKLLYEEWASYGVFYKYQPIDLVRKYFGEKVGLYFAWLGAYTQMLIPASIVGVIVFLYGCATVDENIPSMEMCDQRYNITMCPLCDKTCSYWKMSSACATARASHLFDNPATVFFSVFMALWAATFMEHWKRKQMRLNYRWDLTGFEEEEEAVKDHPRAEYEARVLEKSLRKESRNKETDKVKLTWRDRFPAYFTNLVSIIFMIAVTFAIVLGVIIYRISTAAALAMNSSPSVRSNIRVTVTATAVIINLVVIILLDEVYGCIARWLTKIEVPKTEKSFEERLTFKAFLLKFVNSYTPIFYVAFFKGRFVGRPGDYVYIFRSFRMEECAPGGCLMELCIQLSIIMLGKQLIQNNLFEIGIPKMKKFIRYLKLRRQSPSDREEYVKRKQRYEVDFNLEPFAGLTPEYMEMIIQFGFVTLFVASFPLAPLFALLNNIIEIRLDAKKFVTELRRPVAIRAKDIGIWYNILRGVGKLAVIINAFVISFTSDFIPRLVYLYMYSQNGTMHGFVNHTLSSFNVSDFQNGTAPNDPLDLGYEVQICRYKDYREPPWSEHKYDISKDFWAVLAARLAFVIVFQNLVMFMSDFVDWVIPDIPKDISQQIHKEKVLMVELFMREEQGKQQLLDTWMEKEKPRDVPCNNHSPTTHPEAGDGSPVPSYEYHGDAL
# TLR4 MyD88 comp: inhibitors of human TLR4-MyD88 binding; HeLa CL3-4 TLR4/MyD88 BLA complementation, FRET ratio; AID 861; O00206+Q99836; actives 0.18% (n = 200,000); inhibition, % at 8.4 µM; in the data active = inhibition above about 25%;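 also: 0% = vehicle and 100% = reference inhibitor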
# NOD2 RIPK2 PPI: NOD2-RIPK2 protein interaction inhibition | O43353 | CHO BLA complementation NOD2-RIPK2, CCF4 ratio | inhibition, % at 4.98 µM | actives 0.38% (n = 360,000); in the data active = inhibition above about 21%;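 also: 0% = vehicle only and 100% = reference blocker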
# ANO1 activ: activators or potentiators of mouse TMEM16A chloride channel | HEK293 TMEM16A/YFP-H148Q/I152L, iodide quench fluorescence; active compounds read low | B-score at 10 µM | actives 0.3% (n = 340,000) | AID 623877;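 active = fluorescence-ratio B-score plate-corrected deviation score at least 3 library SD below zero, with starting fluorescence score within 5 deviations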;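 also: channel opened by trigger with iodide after compound preincubation; score built on the fluorescence ratio of max minus min over baseline; more negative score means more quench and so TMEM16A activation or potentiation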
# Active calls of the source: *; i = inactive; / = no result shown. In the library only some 2.2% were active in any assay of this set; here they are far more common.
SMILES,GRK2 inh,TLR9-MyD88 inh,ANO1 block,TLR4 MyD88 comp,NOD2 RIPK2 PPI,ANO1 activ
CC(=O)OCC1O[C@@H](O[C@@H]2C[C@H]3C(C)(C)[C@H](OC(C)=O)CC[C@]3(C)[C@H]3CC[C@]45C[C@]4(CC[C@H]5[C@@H](C)C[C@@H](O)[C@H](O)C(C)(C)O)[C@@]32C)[C@H](O)[C@@H](O)[C@@H]1O (stereo partly specified),0,/,100*,3,/,/
COCCNC(=O)c1ccc(C)c(NC(=O)C2=C(C)OCCS2)c1,5,-3,i,/,-2,i
CCn1c(CNC(=O)COc2ccc(C(C)C)cc2)nnc1SCC(=O)Nc1ccccc1C(C)C,0,7,25*,3,15,i
O=c1c2ccccc2ncn1CCCOc1ccccc1[N+](=O)[O-],2,2,25*,-7,-3,i
CCCc1cc(C(=O)Nc2ccc(C(=O)c3ccc(F)cc3)cc2)n(C)n1,0,8,100*,/,11,i
O=S(=O)([N-]c1nc2ccccc2nc1-[n+]1ccc(-c2ccncc2)cc1)c1ccccc1,0,0,i,-5,-14,-5.3*
Cc1cc(O)c(C=O)c2c1C(=O)Oc1c(CO)c(O)c3c(c1O2)C(O)OC3=O (stereo unspecified),72*,-2,i,-11,-31,i
Cc1ccc(-c2nn(-c3ccccc3)cc2CSC(=N)N)cc1,0,-8,25*,3,10,i
Cc1ccc(C(=O)C(c2ccccc2)N2Cc3ccccc3C2=N)cc1 (stereo unspecified),3,-1,100*,-5,-9,i
Nn1cc(-c2ccccc2)nc1SCC(=O)NCC1CCCO1 (stereo unspecified),0,1,i,-4,-1,-20*
S=C(Nc1ccccc1)N1CCCCCCC1,0,6,i,-10,-1,-4.6*
Cc1cc(C)c2c(c1)-c1c(ssc1=S)C(C)(C)N2C(=O)CN1C(=O)c2ccccc2C1=O,4,8,i,-11,-2,-13*
Cc1cc(NC(=O)COC(=O)C(Nc2ccc(C(F)(F)F)cc2Cl)C(C)C)no1 (stereo unspecified),1,-1,100*,1,-2,i
Cc1cc(C=O)c(C)n1-c1cccc(C(=O)O)c1,15,2,i,4,-2,i
CC(C)CN1CCC(=O)N([C@H](CO)Cc2ccccc2)CC1,0,2,i,/,6,i
CN(C)S(=O)(=O)c1cccc(NC(=O)/C=C/c2ccc(S(=O)(=O)N3CCOCC3)cc2)c1,0,-9,/,/,7,i
Cc1ccc(Nc2c(F)c(F)c(F)c(F)c2C(=O)O)cc1,4,-3,25*,-9,4,i
CCCCCCN1C[C@H](n2cc(-c3ccc(F)cc3)nn2)[C@@H](O)C[C@@H]1c1ccc(Cl)cc1,/,-10,/,/,-6,/
CCCCCCC(=O)N1CCN(c2cc3c(cc2F)c(=O)c(C(=O)O)cn3CC)CC1,0,-3,i,-7,-1,i
COc1ccc(-c2oc(NC(=O)CSc3ncn[nH]3)c(C#N)c2-c2ccc(OC)cc2)cc1,0,18,25*,0,16,i
Cc1csc2ncnc(N3CCN(S(=O)(=O)c4cccc(C(F)(F)F)c4)CC3)c12,0,3,100*,/,-2,i
COc1ccc(CC2(C)OC(c3ccc(C)c([N+](=O)[O-])c3)=NN2C(C)=O)cc1 (stereo unspecified),0,-8,i,/,-4,i
O=C(Nc1ccc(Cl)cc1)C1Cc2c(-c3ccccc3)ccnc2O1 (stereo unspecified),/,/,/,/,8,/
COCCNC(=O)c1ccc(CN2CCC(Cc3ccccc3)CC2)cc1,0,-4,i,/,7,i
COc1ccc(Nc2nc(N3CCCC3)c3ccccc3n2)cc1,0,-2,i,7,4,i
SMILES,GRK2 inh,TLR9-MyD88 inh,ANO1 block,TLR4 MyD88 comp,NOD2 RIPK2 PPI,ANO1 activ
COc1ccc(OC)c(C2(O)CSC(=Nc3cccnc3)N2Cc2ccco2)c1 (stereo unspecified),2,2,i,-9,3,i
O=C(c1cc(-c2ccccc2)on1)N1CCc2ccccc2C1,3,-4,i,5,1,i
C#CCOCCOCCOCCNc1nc(N2CCOCC2)nc(N2CCN(C(=O)CCCCCCCCCCNC(=O)[C@@H]([C@H](C)O)n3cc(C)nn3)CC2)n1,3,-2,i,/,-6,i
COCOCCn1cc(CN2CCS(=O)(=O)N(Cc3ccc(-c4ccc(Cl)c(Cl)c4)cc3)C(C)C2=O)nn1 (stereo unspecified),/,-8,/,/,-7,/
CCC(=O)N/C(=N\OCc1ccc(F)cc1)c1nonc1NC(=O)CC,2,4,i,10,-5,i
CN1CCc2nc(SCC(=O)Nc3ccc(F)cc3)c(C#N)cc2C1,57*,/,i,8,/,/
Nc1ccccc1C(=O)NCc1ccco1,2,-2,i,/,-10,i
CC(C)(C)c1cc(NC(=O)c2cccs2)no1,6,1,i,/,-6,i
O=[N+]([O-])c1ccc(Nc2cccc3c2[nH]c2c(-c4ccccc4)nccc23)c([N+](=O)[O-])c1,/,9,/,/,9,i
CCN(CC)c1ccc(NC(=O)COC(=O)/C=C/c2nc3ccccc3s2)cc1,0,-1,i,-2,-12,i
O=C(O)CC(C(=O)Nc1ccc(Cl)cc1)N1CCCCCC1 (stereo unspecified),0,3,i,/,0,i
COCCN1C(=O)C(=O)/C(=C(/O)c2ccc(S(=O)(=O)N3CCOCC3)cc2)C1c1cccc([N+](=O)[O-])c1 (stereo unspecified),5,-12,i,/,-5,i
CCC(C)c1ccc(C(C)NC(=S)NC2CCCCC2)cc1 (stereo unspecified),0,9,100*,/,14,i
CCc1ccc(NS(=O)(=O)c2ccc3[nH]cc(C(=O)N4CCc5ccccc54)c(=O)c3c2)cc1,41*,6,i,-7,-4,i
O=C(NCCN1CCCC1)C1CCC(=O)N(CCCN2CCOCC2)C1 (stereo unspecified),0,5,i,/,-2,i
Cc1cc(OCC(=O)Nc2ccncc2)cc(C)c1Br,0,4,i,-4,-5,i
CN(C)c1c([N+](=O)[O-])ncn1C,0,3,i,1,-3,-9.6*
Cc1ccc(C2=NN(Cc3nnc(-c4ccccc4)o3)C(=O)SC2)cc1,4,-3,25*,-1,-5,i
CCn1c(SCC(=O)Nc2ccc(S(=O)(=O)Nc3ccccn3)cc2)nnc1-c1ccncc1,3,3,i,3,2,i
Cc1nn(-c2ccccc2)c(N2CCCC2)c1/C=N/NC(=O)c1cc2ccccc2cc1O,66*,4,i,3,1,i
O=C(Oc1cc2oc(=O)cc(-c3ccccc3)c2cc1Cl)C1CCCCC1,3,17,i,20,29*,i
CC(C)(C)C(=O)COC(=O)c1cccc(NC(=O)c2ccco2)c1,0,1,i,-11,4,i
COc1ccccc1OCCCCOc1ccccc1C(C)=O,10,1,25*,13,-3,i

# Source: PubChem
